Sampled rows, rich in hits. Any-hit rate of the full collection: about 3.3%.
Sm TGR block: qHTS Assay for the Inhibitors of Schistosoma Mansoni Peroxiredoxins; Schistosoma mansoni thioredoxin glutathione reductase (TGR), Q962Y6; purified TGR, DTNB reduction, TNB absorbance 405 nm; Potency, µM (doses to about 114 µM), for the others: at the top dose activity change, negative = inhibition, usual class: inhibitors; 360,000 compounds, 3% hits; further: on the % scale 0 is the no-effect control and ±100 the full control effect; nearly all actives have a fitted effect of over 60% in size
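Kinetic colorimetric format: TGR-catalysed, NADPH-driven DTNB reduction monitored via TNB absorbance. Enzyme dispensed at 20 nM; compound exposure 15 min at room temperature before reaction start.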
TbPYK inhibitor: qHTS of Trypanosoma Brucei Inhibitors | TbPYK enzyme, Kinase-Glo Plus ATP luminescence, 45 min | 410,000 compounds, 0.12% hits | pyruvate kinase (Trypanosoma brucei), Q57TT1 | Potency, µM (titrated, usually from 76.8 µM), inactives show top-dose activity, negative = inhibition, actives largely listed as inhibitors; further: on the % scale 0 is the no-effect control and ±100 the full control effect; nearly all actives have a fitted effect of over 50% in size
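Glycolytic pyruvate kinase of T. brucei was incubated with substrate, test compound and 130 uM ADP for 45 minutes at room temperature. Luminescent Kinase-Glo Plus signal was measured after 10 minutes.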
AmpC inh detg: qHTS Inhibitors of AmpC Beta-Lactamase (assay with detergent) | P00811 | AmpC hydrolysis of nitrocefin, absorbance 480 nm, 0.01% Triton | Potency, µM (titrated, usually from 114 µM), inactives show top-dose activity change, negative = inhibition, most hits filed as inhibitors | 370,000 compounds, 0.041% hits | AID 485294, 2010;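 further: 0% = no-compound wells and -100% = no-enzyme wells; nearly all actives have a fitted effect of over 25% in size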
Target sequence (P00811 whole entry, looked up): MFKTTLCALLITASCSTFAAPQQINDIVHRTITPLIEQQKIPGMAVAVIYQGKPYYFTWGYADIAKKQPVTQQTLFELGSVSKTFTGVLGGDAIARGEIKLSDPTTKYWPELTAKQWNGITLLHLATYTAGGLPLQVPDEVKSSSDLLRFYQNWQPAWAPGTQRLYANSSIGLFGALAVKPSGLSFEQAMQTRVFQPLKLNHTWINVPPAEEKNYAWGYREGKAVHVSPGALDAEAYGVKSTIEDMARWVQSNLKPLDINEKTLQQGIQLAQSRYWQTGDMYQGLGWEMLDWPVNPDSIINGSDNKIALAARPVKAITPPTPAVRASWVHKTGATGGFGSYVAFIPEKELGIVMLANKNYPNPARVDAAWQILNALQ
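AmpC (5.3 nM in the dispensed reagent) in 20 mM phosphate pH 7.0 with 0.01% (detergent screen) or 0.0001% Triton X-100 was preincubated with compounds for 15 min at room temperature. Nitrocefin was then added from an 800 uM solution, and hydrolysis was followed at 480 nm.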
SARS PLP yeast: qHTS of Yeast-based Assay for SARS-CoV PLP; Potency, µM (series often up to 32.9 µM), for the others: at the top dose activity, positive = growth rescue, most hits filed as activators; AID 485353, 2010; S. cerevisiae expressing SARS-CoV PLpro, growth rescue; 330,000 compounds, 0.19% hits; calls by dose curve; further: 0% is about no effect; nearly all actives have a fitted effect of over 55% in size
RE007 growth inh: qHTS Assay for Inhibitors of the HIV-1 protein Vpr; S. pombe RE007 Vpr strain, BacTiter-Glo ATP luminescence, 24 h; 360,000 compounds, 0.21% hits; Potency, µM (highest dose often 92.2 µM), for inactives: at the highest dose activity change, negative = less growth, usual class: inhibitors; active means well fitted falling curve with a large enough effect; inconclusive means small, poorly fitted or top-dose-only effect; inactive means no such curve, though single readings can be large or run the other way; further: on the % scale 0 is the no-effect control and ±100 the full control effect; nearly all actives have a fitted effect of over 50% in size
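Fission yeast strain RE007, carrying one chromosomally integrated HIV-1 vpr copy, was seeded at OD 0.01 in PMG+AL medium with 23 nL pinned compound. After 24 h at 30 °C and 99% humidity, viability was read by BacTiter-Glo luminescence.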
AmpC inh no detg: qHTS Inhibitors of AmpC Beta-Lactamase (assay without detergent); Potency, µM (highest dose often 57.1 µM), without a hit: at the highest dose activity change, negative = inhibition, hits mostly inhibitors; 330,000 compounds, 0.52% hits; P00811; AmpC nitrocefin hydrolysis, absorbance 480 nm, 0.0001% Triton; AID 485341, 2010;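 further: plate controls were no compound for no effect and no enzyme for full effect; nearly all actives have a fitted effect of over 20% in size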
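AmpC (5.3 nM in the dispensed reagent) in 20 mM phosphate pH 7.0 with 0.01% (detergent screen) or 0.0001% Triton X-100 was preincubated with compounds for 15 min at room temperature. Nitrocefin was then added from an 800 uM solution, and hydrolysis was followed at 480 nm.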
Active calls of the source: *; ? = inconclusive; nt = no result shown; [ ] = another dose, or the depositor's remark. Unless noted, the call rests on the fitted dose curve; in most records, active means well fitted curve in the direction sought with a large enough effect; inconclusive means small, poorly fitted or top-dose-only effect, or another doubt; inactive means no such curve, though single readings can be large; an effect the other way counts as inactive or inconclusive. Potency means the concentration at half of the fitted maximal effect.

SMILES	Sm TGR block	TbPYK inhibitor	AmpC inh detg	SARS PLP yeast	RE007 growth inh	AmpC inh no detg
CC(=O)OCC1=C(C(=O)O)N2C(=O)[C@@H](NC(=O)CSc3ccncc3)[C@H]2SC1	45µM*	-7%	-4%	nt	0%	-20%
COc1ccc(/C(C)=N/NC(=O)CNC(=O)c2cccs2)cc1OC	-8%	-2%	-2%	3%	-6%	-15%
COc1cccc(CNC(=O)C2CCN(S(=O)(=O)c3cn(C)cn3)CC2)c1	-1%	-5%	0%	nt	nt	nt
Cn1ncc(Cl)c1C(=O)Nc1cccc(Cl)c1	45µM*	?	?	-23%	?	-7%
CCOc1ccc(CCn2c3c(c(=O)[nH]c2=O)C(NC(=O)c2cccc(F)c2)(C(F)(F)F)C(=O)N3)cc1OCC (stereo not given)	-12%	5%	-4%	nt	nt	nt
COCc1cc(C)nc(N/N=C/c2ccc(-c3ccc(Cl)cc3[N+](=O)[O-])o2)c1C#N	8.9µM*	0%	3%	-10%	-13%	-27%
O=C(c1cc([N+](=O)[O-])ccc1N1CCOCC1)N1CCN(c2ccccc2)CC1	-19%	nt	6%	0%	nt	96%
COc1ccc(CCN2C(=O)CC(NCCc3ccc(S(N)(=O)=O)cc3)C2=O)cc1OC (stereo not given)	18µM*	-10%	2%	-5%	-10%	-4%
CC(C)Cn1c(C(C)NC(=O)Cc2ccccc2)nc2ccccc21 (stereo not given)	-5%	7%	?	0%	-26%	1.6µM*
Cc1ccc2c(c1)-c1onc(C(=O)N3CCN(c4cc(C)ccc4C)CC3)c1CO2	-8%	5%	5%	nt	nt	nt
Cc1nn(C)c2c1c(C(F)(F)F)cc(=O)n2CC(=O)NCCC(C)C	-7%	1%	-2%	nt	nt	nt
O=C(O)c1ccccc1C(=O)OCCc1cc2ccccc2c(=O)o1	-13%	-8%	4%	3%	2%	-16%
CN1C(=O)N(C)C2(c3ccccc3)NC(=O)NC12c1ccccc1 (stereo not given)	-23%	-3%	?	-1%	4%	-4%
COc1ccc(N2C(=O)CC(Sc3ncccc3C(=O)O)C2=O)cc1 (stereo not given)	?	-2%	0%	-1%	-5%	-15%
CCOC(=O)N1CCC(NC(=O)c2cc(C(=O)NC3CCCC3)ccc2CO)CC1	4%	3%	?	0%	-2%	0.71µM*
CC(C)C(=O)Nc1sc2c(c1C#N)CCCCC2	-21%	0%	-12%	-2%	1%	-23%
COc1cc(Cl)c(C)cc1NC(=O)CC1Oc2ccccc2NC1=O (stereo not given)	9%	-10%	-2%	nt	nt	nt
Cc1cccc(C(=O)OCC(=O)N2CCCC2=O)c1O	-9%	-6%	1%	-4%	2µM*	-9%
O=C(Nc1ccc(F)cc1F)c1cc2nc(-c3ccco3)cc(C(F)(F)Cl)n2n1	50µM*	-1%	-6%	nt	nt	nt
CCOC(=O)c1ccc(NC(=O)CCS(=O)(=O)c2ccc(Br)s2)cc1	11µM*	0%	-4%	-2%	4%	-33%
O=C(CSc1nnc(C2CCCCC2)n1-c1ccccc1)NCc1ccco1	45µM*	1%	?	2%	17%	-4%
CCCOc1ccc(N2C(=O)CC(NCCNc3ccc([N+](=O)[O-])cn3)C2=O)cc1 (stereo not given)	8.9µM*	1%	1%	-4%	?	30%
Cc1cc(-c2ccco2)n(-c2ccccc2)n1	4µM*	-16%	?	5%	-19%	-15%
COc1ccc(CNC(=O)CN2C(=O)CSc3ccc(S(=O)(=O)N(C)C)cc32)cc1	9%	0%	5%	nt	nt	nt
CCc1ccc(C(=O)/C=C/c2ccc([N+](=O)[O-])o2)cc1	3.2µM*	-23%	0%	-35%	-11%	-22%
SMILES	Sm TGR block	TbPYK inhibitor	AmpC inh detg	SARS PLP yeast	RE007 growth inh	AmpC inh no detg
Cc1ccc(NC(=O)CCS(=O)(=O)c2cccc3nonc23)c(Br)c1	32µM*	0%	-4%	15%	-7%	-29%
CCOC(=O)c1[nH]c(C)c(CCC(=O)Nc2c(C)cc(C)cc2C)c1C	2%	0%	-8%	nt	nt	nt
CCCSS/C(CCO)=C(/C)N(C=O)Cc1cnc(C)nc1N	nt	3%	nt	nt	nt	nt
CCN(CC)c1ccc(NS(=O)(=O)c2ccc(-c3coc(C)n3)cc2)c(C)c1	?	-15%	-7%	nt	nt	nt
Cc1ccc(CNC(=O)C(=O)NCC(c2cccs2)S(=O)(=O)c2ccc(C)cc2)cc1 (stereo not given)	?	-2%	?	nt	nt	nt
Clc1cccc(Cl)c1CON/C=N/c1ncnc2sccc12	3%	1%	1%	-1%	4%	1.1µM*
COC(=O)C(N)Cc1ccc(O)c(O)c1 (stereo not given)	7.9µM*	-3%	-1%	1%	-8%	-13%
Cc1ccc(C)c(NC(=O)Cc2coc3cc(C)cc(C)c23)c1	-3%	3%	-3%	nt	nt	nt
COc1ccc(-c2nc(CS(=O)CC(=O)NC3CCCCC3)c(C)o2)cc1 (stereo not given)	?	5%	-1%	0%	2%	64%
Cc1ccc(C)c(SCC(=O)OCC(=O)c2ccco2)c1	40µM*	-10%	-9%	-5%	-1%	-17%
CCc1ccc(NC(=O)c2nc3nc(C)cc(C(F)F)n3n2)cc1	3%	-4%	4%	nt	nt	nt
Oc1ccc(N=Cc2cc(Br)c(N3CCOCC3)o2)cc1	18µM*	-3%	-4%	-7%	1%	-36%
COC(=O)COc1ccc(S(=O)(=O)NCCC2=CCCCC2)cc1	-24%	4%	3%	-6%	-19%	0.14µM*
O=C1c2ccccc2C(=O)N1CCCC[C@]12Cc3ccccc3C(O1)c1c(c3ccccc3oc1=O)O2	-21%[22.9 µM]	nt	?	-5%[6.58 µM]	nt	2.8µM*
O=C(NCc1ccco1)C1CCN(C(=O)c2ccc([N+](=O)[O-])cc2)CC1	25µM*	1%	5%	3%	-7%	20%
O=C(Oc1cc(=O)oc2ccccc12)c1ccccc1	7%	2%	-6%	0%	-2%	-37%
COc1ccc(CNC(=O)CCn2nc(C)c3c(C)n(-c4ccccc4)nc3c2=O)cc1OC	2%	4%	25%	nt	nt	nt
Cc1ccccc1CS(=O)(=O)c1nnc([C@H](CC(C)C)NC(=O)OC(C)(C)C)o1	2µM*	-25%	14µM*	-29%	-13%	?
Cc1ccccc1C(=O)Nc1ccc(C(=O)N2CCCC(O)c3cc(Cl)ccc32)c(C)c1 (stereo not given)	nt	-3%	nt	nt	nt	nt
Cc1nc([N+](=O)[O-])c(Br)n1CC(=O)c1ccc(Br)cc1	11µM*	-2%	?	-33%	-9%	-6%
